The nature of test [1]: inhibitors of TNFa-induced NFkB p65 translocation, primary screen, imaging, HUVEC, MLSMR starter and 10KST1 sets (AID 438;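 active = inhibition above 20% together with a positive visual image hit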;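 also: compound added about 3h40 before a 20 min TNFalpha stimulation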;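 as to inhibition: signal is the nuclear over cytoplasmic p65 intensity ratio per well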). To be noted: HUVEC TNFa-induced p65 nuclear translocation; cell count: measured here: nuclei count (cytotoxicity indicator), at 2.08 µM; inhibition: at 2 µM, stronger effect = higher value, 0% TNFa-plus-vehicle, 100% no-TNFa wells.
Test [2] in a line: inhibitors of mutant huntingtin aggregation, primary screen, imaging, exon1htt(103Q)mCFP cells, high-content imaging (AID 483;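 active = visual image review flags a hit and inhibition of aggregation exceeds 20%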;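 also: compound exposure lasted 3 days before fixation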;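 as to nuclei count: percent of the per-plate median nuclei count of sample wells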). To be noted: exon1htt(103Q)mCFP cell line, aggregate imaging, at 2 µM; inhibition of aggregation: stronger effect = higher value; nuclei count: measured here: cell count, toxicity.
A short description of test [3]: inhibitors of E-selectin induction by TNFa, primary screen, imaging, HUVEC, immunofluorescence, MLSMR starter and 10KST1 sets (AID 487;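 active = visually confirmed hit in the image check and inhibition above 20%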;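 as to inhibition: signal is fraction of cell area covered by stained E-selectin grains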;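 as to nuclei count: 100% = median nuclei count of all wells on the same plate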). The settings on record: HUVEC TNFalpha-induced E-selectin immunofluorescence imaging, at 2 µM; inhibition: stronger effect = higher value; nuclei count: measured here: cell number, toxicity.
The nature of test [4]: DUSP6 inhibitors restoring Erk phosphorylation by chemical complementation, primary imaging in DUSP6-transfected HeLa (AID 609;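 active = compounds giving at least 50% inhibition in the cell-based MKP-3 phosphatase rescue imaging test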;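 as to inhibition: phospho-Erk level distribution per well compared with pooled transfected vehicle control wells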). The settings on record: HeLa MKP-3 transfected, phospho-Erk imaging KS statistic, at 10 µM, cells stimulated with TPA for 15 min.
The target of test [5] is Dual specificity protein phosphatase 6 (Homo sapiens) (UniProt Q16828). The description is as above. The settings on record: HeLa MKP-3 transfected, phospho-Erk imaging KS statistic; at 10 µM; stronger effect = higher value; cells stimulated with TPA for 15 min.
Dual specificity protein phosphatase 6 (Homo sapiens), sequence (Q16828 whole entry, looked up): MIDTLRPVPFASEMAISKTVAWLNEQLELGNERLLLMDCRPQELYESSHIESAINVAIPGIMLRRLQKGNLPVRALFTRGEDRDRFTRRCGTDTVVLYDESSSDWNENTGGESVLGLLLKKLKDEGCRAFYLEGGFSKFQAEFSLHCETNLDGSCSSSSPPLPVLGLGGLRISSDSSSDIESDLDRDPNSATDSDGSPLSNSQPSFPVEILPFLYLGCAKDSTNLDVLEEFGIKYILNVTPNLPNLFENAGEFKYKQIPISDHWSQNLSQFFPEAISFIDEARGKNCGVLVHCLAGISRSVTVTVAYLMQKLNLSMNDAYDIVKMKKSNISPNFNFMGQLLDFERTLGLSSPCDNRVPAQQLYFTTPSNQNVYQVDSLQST
Test [6] deals with Voltage-gated potassium channel subunit beta-2 (Rattus norvegicus) (UniProt P62483). As to the kind of experiment: KvBeta enzyme negative modulators, primary screen, biochemical, NADPH fluorescence (AID 622;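 active = fluorescence slope higher than the sample average by over 3 SD, cut at about -0.22 in these data, passing the limit was not always enough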;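 also: slope of raw intensity against log time taken from 70 to 1610 s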). The settings on record: recombinant KvBeta, 4-cyanobenzaldehyde reduction, at 10 µM, stronger effect = higher value.
Voltage-gated potassium channel subunit beta-2 (Rattus norvegicus), sequence (P62483 whole entry, looked up): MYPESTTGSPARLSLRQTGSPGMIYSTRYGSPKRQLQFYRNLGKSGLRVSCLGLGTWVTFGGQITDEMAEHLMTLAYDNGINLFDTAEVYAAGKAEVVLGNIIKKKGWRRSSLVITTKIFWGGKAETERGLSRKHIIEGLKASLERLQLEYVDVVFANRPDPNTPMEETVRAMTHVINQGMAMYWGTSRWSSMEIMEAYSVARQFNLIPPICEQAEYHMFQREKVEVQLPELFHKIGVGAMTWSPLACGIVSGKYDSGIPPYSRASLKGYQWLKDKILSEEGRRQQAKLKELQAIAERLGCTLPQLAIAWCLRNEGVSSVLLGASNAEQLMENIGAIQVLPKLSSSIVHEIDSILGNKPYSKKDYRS
Test [7] shares this target. Kind of test: KvBeta positive modulators, primary screen, biochemical, NADPH fluorescence (AID 623;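 active = NADPH fluorescence slope more negative than the mean of all samples by about 3 SD, 99.7% confidence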;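 also: fluorescence intensity change per second fitted from 20 to 320 s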). The settings on record: Recombinant KvBeta, NADPH fluorescence decrease slope, 10 min; at 10 µM; stronger effect = lower value.
Test [8] has as its target Alpha-2C adrenergic receptor (Homo sapiens) (UniProt P18825). Kind of test: modulators of alpha2C/GIRK thallium flux, primary screen, cell-based, HEK293 alpha2C/GIRK1/2 (AID 624;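 active = fluorescence slope after compound addition differing from the mean of all screened samples at 99.7% confidence, in either direction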;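 also: slope of fluorescence ratio to pre-addition baseline per second over 15 to 24 s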). The settings on record: thallium flux BTC fluorescence, at 10 µM, actives lie on both sides.
Test [9] in a line: inhibitors of larval lipid processing in zebrafish, primary screen, whole organism, PED6 fluorescence, gall bladder and intestine (AID 686;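 active = a full or partial loss of lipid-probe fluorescence in the fish gall bladder, intestine or both, judged by eye; inactive = no fluorescence loss, or compound toxic to the fish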;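 also: larvae 5 to 7 days old with five fish per well; signal comes from phospholipase A2 cleavage of quenched PED6 carried via bile; overnight exposure to compound and PED6 before scoring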). The settings on record: Zebrafish larvae PED6 lipid processing, fluorescence scoring; screened at 20 µM (by protocol).
A short description of test [10]: inhibitors of Chlamydomonas gravitaxis, primary screen, whole organism, Chlamydomonas reinhardtii, WT vs cilia-less mutant, absorbance, 96-well (AID 463189).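 Also: 0% = wild type cc124 cells in DMSO and 100% = ciliumless bld1 mutant cells.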 To be noted: OD600 absorbance, 2 days, at 10 µM, stronger effect = higher value.
A short description of test [11]: inhibitors of Sendai virus-induced IRF3 signaling, primary screen, TLR/RLR signaling modifier project, cell-based, Sendai virus stimulus, luciferase, 10K MLSCN set (AID 602276;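 active = inhibition at or above 50% at 10 µM; inactive = inhibition below 50%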;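 also: firefly luciferase from ISG56 promoter only with Renilla not read in this screen; 0% = Sendai virus plus DMSO and 100% = medium plus DMSO without virus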). To be noted: HEK293 RL24 IRF3 luciferase reporter, at 10 µM, stronger effect = higher value. (In a reporter assay the amount or activity of a reporter protein is the signal.)
The nature of test [12]: inhibitors of poly I:C-induced TLR3 signaling, primary screen, cell-based, poly I:C stimulus, luciferase, 10K MLSCN set (AID 602277;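 active = inhibition of the reporter signal at or above 50%; inactive = inhibition below 50%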). To be noted: HEK293-TLR3 RL24 IRF3 luciferase reporter, at 10 µM, stronger effect = higher value.
Where [13] appears, read: measured here: cell density z-score.
Setting [14] is: measured here: nuclear c-Myc green intensity z-score.
The mark [15] stands for this setting: measured here: nuclear pErk red intensity z-score, stronger effect = higher value.

Experimental findings from PubChem BioAssay are described below.

Values joined by “and” are separate entries in the source; they are usually repeats but may differ in a detail not shown here. Equal values may be shown once. Active and inactive are the calls of the source.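 The calls were made as follows, unless noted: active = inhibition at or above 50% relative to wild type and mutant plate controls; inactive = inhibition below 50%.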

Alpha-2C adrenergic receptor (Homo sapiens), sequence (P18825 whole entry, looked up): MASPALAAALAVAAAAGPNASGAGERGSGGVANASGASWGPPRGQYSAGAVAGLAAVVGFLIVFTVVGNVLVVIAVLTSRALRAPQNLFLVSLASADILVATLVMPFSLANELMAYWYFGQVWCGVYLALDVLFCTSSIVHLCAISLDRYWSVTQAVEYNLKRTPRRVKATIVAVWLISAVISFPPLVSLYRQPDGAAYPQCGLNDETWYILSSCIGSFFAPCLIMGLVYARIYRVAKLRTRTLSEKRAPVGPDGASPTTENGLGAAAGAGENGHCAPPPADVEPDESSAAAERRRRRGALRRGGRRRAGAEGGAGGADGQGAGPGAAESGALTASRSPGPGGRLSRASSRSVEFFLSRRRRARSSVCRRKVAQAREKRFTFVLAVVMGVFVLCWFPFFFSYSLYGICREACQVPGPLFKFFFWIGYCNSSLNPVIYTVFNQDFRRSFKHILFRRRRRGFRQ

Usually inhibition stands for the change of the read-out against control, counted positive when it falls. In the case of `Cc1cc(C)n(-c2nnc(C)n2/N=C/c2ccco2)n1`, the cell count in test [1] came to 609. Further, the inhibition in test [1] is -8.3% (inactive); in [3], -232% (inactive); in test [5], 20.2% (inactive); in test [10], 17.4% (inactive); in test [11], 17.4% (inactive); in test [12], 24% (inactive). Besides, the inhibition of aggregation in [2] was -21.9% (inactive). Besides, the nuclei count in test [2] was found to be 106%; in [3], 159%. The z-score in test [4] (setting [13]) was 1.68; in test [4] (setting [14]) it was -0.585; in test [4] (setting [15]), 0.108. The fluorescence slope in [6] is -0.501 (inactive). The NADPH fluorescence slope in [7] is -5.1e-05 (inactive). For the same compound, the slope in test [8] was 0.00494 (inactive). Moreover, the compound was called inactive in test [9].
Consider `CCCN(CCC)C(=O)C(CCC(=O)O)NC(=O)c1ccccc1` (stereo not given), for which the cell count in test [1] worked out at 589. Moreover, the inhibition was -1.1% (inactive) in test [1]; -37.3% (inactive) in test [3]; 5.79% (inactive) in test [5]; 5.36% (inactive) and -10.6% (inactive) in test [10]; 11.3% (inactive) in test [11]; 28% (inactive) in test [12]. The inhibition of aggregation in test [2] is 11.8% (inactive). The nuclei count in [2] was 92.5%; in test [3], 118%. Also, the results for the z-score in test [4] (setting [13]), in [4] (setting [14]) and in test [4] (setting [15]) were -1.75, 0.853 and -0.876, respectively. Moreover, in test [6], the fluorescence slope is -0.461 (inactive). In addition, the NADPH fluorescence slope in [7] was -3.2e-05 (inactive). In addition, the slope in test [8] is 0.00459 (inactive). Further, in test [9], the call was inactive.
Take `CCOC(=O)CC(=O)CSc1[nH]c(=O)cc(C)c1C#N`: in [1], the cell count was 653. For the same compound, the inhibition in [1] was -6% (inactive); in [3] it was 28.4% (inactive); in [5] it was 11% (inactive); in test [10] it was 6.76% (inactive); in test [11], 3.57% (inactive); in test [12], 10% (inactive). In addition, the inhibition of aggregation in [2] was 5.4% (inactive). For the same compound, the nuclei count in test [2] came out at 96.3%; in test [3], 132%. Moreover, the z-score was -1.3 in test [4] (setting [13]), 0.221 in [4] (setting [14]) and -0.165 in [4] (setting [15]). Besides, in test [6], the fluorescence slope is -0.403 (inactive). Besides, the NADPH fluorescence slope in [7] is -6.7e-05 (inactive). For the same compound, the slope in [8] is 0.0053 (inactive). In addition, in test [9], the compound was called inactive.
Take `CCCCCCCCCCCCCCCC(O)C(N)CO` (stereo not given): in test [1], the cell count was 586. Further, the inhibition in test [1] is 0.2% (inactive); in test [3], -75.6% (inactive); in [5], 25.1% (inactive); in [10], 61% (active); in [11], 18.8% (inactive); in test [12] it was 4.1% (inactive). Further, in test [2], the inhibition of aggregation is -17.4% (inactive). In addition, the nuclei count stood at 104% in test [2] and 122% in test [3]. In addition, the z-score was 0.584 in [4] (setting [13]), 2.76 in test [4] (setting [14]) and 2.96 in [4] (setting [15]). Moreover, the fluorescence slope in test [6] is -0.485 (inactive). Further, the NADPH fluorescence slope in [7] is -6.4e-05 (inactive). The slope in [8] was 0.00528 (inactive). Besides, in [9], the outcome was “inactive; toxic”.
Take `C(=C\c1ccccc1)/CN1CCN(C(c2ccccc2)c2ccccc2)CC1`: the cell count in test [1] worked out at 635. In addition, the inhibition in test [1] was -9.5% (inactive); in test [3], -95.1% (inactive); in [5], 11.3% (inactive); in test [10], 126% (active) and 125% (active); in test [11], 9.39% (inactive); in test [12] it was 26.9% (inactive). Besides, in test [2], the inhibition of aggregation was -21.5% (inactive). The nuclei count was 107% in [2] and 131% in test [3]. Besides, the z-score is 0.835 in test [4] (setting [13]), -0.254 in test [4] (setting [14]) and 0.957 in [4] (setting [15]). For the same compound, the fluorescence slope in test [6] is -0.448 (inactive). Also, the NADPH fluorescence slope in test [7] is -6.1e-05 (inactive). The slope in test [8] was 0.00492 (inactive). In addition, the call in test [9] was inactive.
Turning to `COC(=O)c1ccc(C2NC(C(=O)O)CS2)cc1` (stereo not given), the cell count in test [1] came to 652. The inhibition is -14.6% (inactive) in [1]; -8.7% (inactive) in test [3]; -9.66% (inactive) in [5]; 5.15% (inactive) in test [10]; 14.2% (inactive) in [11]; 18.9% (inactive) in test [12]. For the same compound, the inhibition of aggregation in [2] was 3.9% (inactive). Further, the results for the nuclei count in test [2] and in [3] were 107% and 139%, respectively. Moreover, the z-score in test [4] (setting [13]) was -0.228; in test [4] (setting [14]), -1.99; in test [4] (setting [15]) it was -1.57. Further, the fluorescence slope in test [6] is -0.4 (inactive). In test [7], the NADPH fluorescence slope is -2.2e-05 (inactive). The slope in test [8] was 0.00581 (inactive). Besides, the result in test [9] was inactive.
On to `COc1ccc(Cl)cc1C(=O)NCCc1ccc(S(=O)(=O)NC(=O)NC2CCCCC2)cc1`, for which the cell count in test [1] was 517. The inhibition in [1] is -3.1% (inactive); in [3] it was 48.6% (inactive); in test [5] it was 5.79% (inactive); in [10], 3.54% (inactive) and -10.9% (inactive); in test [11] it was 19.2% (inactive); in [12], 42.8% (inactive). Moreover, the inhibition of aggregation in test [2] is -17.2% (inactive). In addition, the nuclei count is 105% in [2] and 80.7% in test [3]. In addition, the figures for the z-score in test [4] (setting [13]), in test [4] (setting [14]) and in test [4] (setting [15]) were 0.545, -1.59 and -0.882, respectively. In test [6], the fluorescence slope is -0.462 (inactive). Further, in [7], the NADPH fluorescence slope is -5.3e-05 (inactive). In [8], the slope is 0.00532 (inactive). In test [9], the result was inactive.
As for `N=c1ncn(CC(O)CN2CCOCC2)c2nc(N3CCOCC3)[nH]c12` (stereo not given), in [1], the cell count turned out to be 536. For the same compound, the inhibition in [1] is -23.6% (inactive); in test [3], -90.1% (inactive); in test [5] it was 17.3% (inactive); in [10], 17.5% (inactive); in test [11], -19.8% (inactive); in [12], -9.49% (inactive). In addition, the inhibition of aggregation in [2] is 20.3% (inactive). Also, the nuclei count amounted to 88.8% in [2] and 124% in [3]. The z-score in test [4] (setting [13]) is 0.636; in [4] (setting [14]) it was -1.17; in test [4] (setting [15]), 0.315. The fluorescence slope in test [6] is -0.517 (inactive). The NADPH fluorescence slope in test [7] was -2.5e-05 (inactive). Besides, the slope in test [8] was 0.00808 (inactive). Further, the result in [9] was inactive.
Turning to `CC(C)OC(=O)C(CC(=O)O)NCc1ccccc1` (stereo not given), the cell count in test [1] stood at 518. The inhibition was -2% (inactive) in test [1]; -117% (inactive) in test [3]; 1.75% (inactive) in test [5]; -6.73% (inactive) in [10]; 14.9% (inactive) in [11]; 20.3% (inactive) in [12]. Besides, the inhibition of aggregation in test [2] is 15% (inactive). The figures for the nuclei count in test [2] and in test [3] were 65.3% and 118%, respectively. The z-score turned out to be 0.414 in test [4] (setting [13]), 0.989 in [4] (setting [14]) and 0.212 in test [4] (setting [15]). In addition, the fluorescence slope in [6] is -0.296 (inactive). Further, the NADPH fluorescence slope in test [7] is 2.8e-05 (inactive). For the same compound, the slope in test [8] was 0.00502 (inactive). The compound was called inactive in test [9].
`CCN(CC)CCOC(=O)C(c1ccccc1)c1ccccc1`: the cell count in test [1] stood at 533. Also, the inhibition is -8.8% (inactive) in test [1]; -7.9% (inactive) in test [3]; 7.39% (inactive) in test [5]; -5.27% (inactive) in [10]; 9.86% (inactive) in test [11]; 40.1% (inactive) in [12]. Moreover, the inhibition of aggregation in test [2] was 19.8% (inactive). Also, the nuclei count worked out at 104% in test [2] and 122% in [3]. Moreover, the z-score was -0.21 in test [4] (setting [13]), -0.778 in test [4] (setting [14]) and -0.535 in test [4] (setting [15]). In addition, the fluorescence slope in test [6] was -0.478 (inactive). In addition, the NADPH fluorescence slope in test [7] is -3.2e-05 (inactive). Moreover, the slope in [8] is 0.00418 (inactive). Further, the result in test [9] was inactive.
